Our source for the Potency values is PubChem BioAssay (Tox21).

Records with an inconclusive call do not appear. Some compounds were tested as several samples or in several runs, with calls that do not always agree. Activity calls are given as the source filed them. Unless noted, the call rests on the fitted dose curve.

Test [1] can be described thus: Nuclear factor erythroid 2-related factor 2/antioxidant responsive element (Nrf2/ARE) small molecule agonists: luciferase reporter gene qHTS assay in human keratinocytes (AID 1919969). Further: nearly all actives have a fitted effect of over 35% in size. Conditions: KeratinoSens HaCaT ARE-luciferase, luminescence, 24 h; series mostly up to 92.4 µM. On the technique in general: In a reporter assay the amount or activity of a reporter protein is the signal.

In test [2] the target is Gonadotropin-releasing hormone receptor (Homo sapiens) (UniProt P30968). Nature of the test: Human gonadotropin-releasing hormone receptor (GnRHR) small molecule agonists, calcium flux assay in GnRHR-HEK293 cells (AID 1920063). Further: nearly all actives have a fitted effect of over 35% in size. Conditions: calcium flux fluorescence, agonist mode; series mostly up to 57.6 µM. The method in brief: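 HEK293 cells stably expressing human GnRHR were plated 18 h at 37 °C, loaded with calcium dye 1 h at 37 °C, then given compound in agonist mode; fluorescence (Ex/Em 480/540) read kinetically for 3 min at 1 s intervals.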
Gonadotropin-releasing hormone receptor (Homo sapiens), sequence (P30968 whole entry, looked up): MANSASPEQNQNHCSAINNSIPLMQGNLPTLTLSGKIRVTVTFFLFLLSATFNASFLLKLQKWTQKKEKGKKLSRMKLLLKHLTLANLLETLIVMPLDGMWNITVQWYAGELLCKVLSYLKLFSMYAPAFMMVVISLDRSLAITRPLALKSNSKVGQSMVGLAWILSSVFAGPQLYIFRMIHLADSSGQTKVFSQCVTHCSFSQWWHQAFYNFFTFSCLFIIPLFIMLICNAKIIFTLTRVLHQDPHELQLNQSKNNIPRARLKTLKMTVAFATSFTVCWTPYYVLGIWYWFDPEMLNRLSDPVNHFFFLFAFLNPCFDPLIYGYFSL
(A change in cytosolic calcium serves as a functional read-out for many receptors and channels.)

Test [3] has as its target KiSS-1 receptor (Homo sapiens) (UniProt Q969F8). The experiment in a line: Human kisspeptin (KISS1R) small molecule agonists, calcium flux assay in KISS1R-HEK293 cells (AID 1920064; active means well fitted activation curve with a large enough effect in the repeat runs). Conditions: KISS1R-HEK293, calcium flux fluorescence, agonist; series mostly up to 76.8 µM. The method in brief: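 HEK293 cells stably expressing human KISS1R were plated 18 h at 37 °C, loaded with calcium dye for 1 h at 37 °C, then given compound by pin tool. Fluorescence (Ex/Em 480/540) was read kinetically for 3 min.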

Test [4] is described as follows: G protein-coupled receptor (GPCR) small molecule agonists, calcium flux assay: HEK293 wild type cell line counter screen (AID 1920065). The following applies: HEK293 WT calcium flux, fluorescence, agonist mode; series mostly up to 57.6 µM. The method in brief:
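Cells were plated and cultured 18 h at 37 C/5% CO2, then loaded with calcium dye for 1 h at 37 C. Compounds in DMSO were pin-transferred in agonist mode, and fluorescence (Ex/Em 480/540) was read kinetically for 3 min at 1 s intervals.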

The nature of test [5]: p53 small molecule agonists, cell-based qHTS assay with human liver microsomes (AID 1963577). Conditions: HCT-116 p53RE-bla with human liver microsomes, ratio, 16 h; series mostly up to 66 µM. The method in brief: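 p53RE-bla cells, 4,000/well, compound added after 5 h, with human liver microsomes 0.5 mg/mL and NADPH 0.5 mg/mL final; 16 h at 37 C, then LiveBLAzer 2 h RT, fluorescence.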
On the technique in general: Quantitative high-throughput screening tests each substance at several concentrations.

A short description of test [6]: p53 small molecule agonists, cell-based qHTS assay with rat liver microsomes (AID 1963578). Conditions: HCT-116 p53RE-bla, beta-lactamase ratio, 16 h; series mostly up to 66 µM. The method in brief:
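p53RE-bla cells, 4,000/well, pre-incubated 5 h, then given compounds plus rat liver microsomes (0.5 mg/mL final) and NADPH (0.5 mg/mL final). Incubation 16 h at 37 C; beta-lactamase reporter read by LiveBLAzer fluorescence after 2 h at room temperature.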

Test [7] in a line: p53 small molecule agonists, cell-based qHTS assay with rat liver microsomes: qHTS cell viability counter screen (AID 1963580). Further: nearly all actives have a fitted effect of over 45% in size. Further: potency means the concentration at half of the fitted maximal effect. Conditions: p53RE-bla HCT-116 + rat microsomes, ATP viability, 16 h; series mostly up to 66 µM. The method in brief: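 Viability is assessed in parallel with the p53 reporter read: HCT-116 p53RE-bla cells receive compounds plus rat microsomes and NADPH (0.5 mg/mL final apiece), incubate 16 h at 37 C, and then CellTiter-Glo luminescence is recorded.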

A short description of test [8]: p53 small molecule agonists, cell-based qHTS assay: qHTS cell viability counter screen (AID 1963581). Further: nearly all actives have a fitted effect of over 45% in size. The following applies: p53RE-bla HCT-116 viability, ATP luminescence, 16 h; series mostly up to 66 µM. The method in brief: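 p53RE-bla HCT-116 cells were exposed to compounds for 16 h at 37 C; after the beta-lactamase FRET read in the same wells, CellTiter-Glo was added and luminescence (intracellular ATP) read after 30 min at room temperature.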

A short description of test [9]: p53 small molecule agonists, cell-based qHTS assay (AID 1963582; active means well fitted activation curve with a large enough effect in the signal ratio in the repeat runs, not every such curve was filed as active; the % refers to the signal ratio). The following applies: HCT-116 p53RE-bla reporter, beta-lactamase FRET ratio, 16 h; series mostly up to 66 µM. The method in brief:
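p53RE-bla beta-lactamase reporter cells rested 5 h at 37 C/5% CO2, then received compounds in DMSO by pin transfer and were incubated 16 h at 37 C. LiveBLAzer B/G FRET substrate was loaded for 2 h at room temperature before fluorescence reading.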

The target in test [10] is 5-hydroxytryptamine receptor 2A (Homo sapiens) (UniProt P28223). The experiment in a line: 5-hydroxytryptamine receptor 2A (HTR2A) small molecule antagonists, cell-based qHTS assay (AID 1963586). Further: nearly all actives have a fitted effect of over 45% in size. Further: potency means the concentration at half of the fitted maximal effect. Conditions: HTR2A-CHO cells, DOI-induced calcium flux, fluorescence; series mostly up to 61.5 µM. The method in brief: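 Antagonist-mode intracellular calcium assay: DOI (4 nM) added after 5 min compound pre-incubation at room temperature to dye-loaded HTR2A-CHO cells. Fluorescence followed for 3 min, sampled every second.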
5-hydroxytryptamine receptor 2A (Homo sapiens), sequence (P28223 whole entry, looked up): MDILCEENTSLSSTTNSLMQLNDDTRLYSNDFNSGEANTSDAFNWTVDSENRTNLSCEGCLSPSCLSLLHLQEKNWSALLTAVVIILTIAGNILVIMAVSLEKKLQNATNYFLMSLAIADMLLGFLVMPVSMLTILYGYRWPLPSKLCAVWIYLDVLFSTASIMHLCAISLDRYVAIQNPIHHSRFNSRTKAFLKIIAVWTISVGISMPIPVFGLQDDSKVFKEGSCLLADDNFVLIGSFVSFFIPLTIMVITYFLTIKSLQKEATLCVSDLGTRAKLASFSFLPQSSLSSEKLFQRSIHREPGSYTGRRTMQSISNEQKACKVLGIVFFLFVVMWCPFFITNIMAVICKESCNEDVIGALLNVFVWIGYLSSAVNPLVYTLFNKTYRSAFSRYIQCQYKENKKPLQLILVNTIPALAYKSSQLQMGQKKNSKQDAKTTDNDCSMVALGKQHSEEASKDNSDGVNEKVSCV

The target is the same in test [11]. The experiment in a line: 5-hydroxytryptamine receptor 2A (HTR2A) small molecule agonists, cell-based qHTS assay (AID 1963587). Further: nearly all actives have a fitted effect of over 30% in size. The following applies: HTR2A-CHO cells, calcium flux fluorescence, agonist mode; series mostly up to 76.8 µM. The method in brief:
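CHO cells stably expressing human HTR2A, plated 18 h, loaded with calcium dye 1 h at 37 C. Agonist mode: compounds added and intracellular calcium fluorescence recorded kinetically for 2 min at 1 sec intervals.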

Test [12] concerns the target Muscarinic acetylcholine receptor M1 (Homo sapiens) (UniProt P11229). The experiment in a line: Cholinergic receptor muscarinic 1 (CHRM1) small molecule antagonists, cell-based qHTS assay (AID 1963588). Further: nearly all actives have a fitted effect of over 40% in size. The following applies: CHRM1-CHO antagonist mode, calcium flux fluorescence; series mostly up to 61.5 µM. The method in brief: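 CHRM1-CHO calcium-flux assay, antagonist mode. Cells were seeded 18 h, dye-loaded 1 h at 37 C and given compound for 5 min at RT, then acetylcholine was added at 50nM. FDSS fluorescence was read 3 min; 15 concentrations, three runs.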

The target is the same in test [13]. The experiment in a line: Cholinergic receptor muscarinic 1 (CHRM1) small molecule agonists, cell-based qHTS assay (AID 1963589). Further: nearly all actives have a fitted effect of over 35% in size. Conditions: CHRM1-CHO cells, agonist mode, calcium flux fluorescence; series mostly up to 76.8 µM. The method in brief: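 CHO cells stably expressing human CHRM1, seeded 18 h at 37 C/5% CO2, dye-loaded 1 h at 37 C, then given compound in agonist mode; intracellular calcium fluorescence read kinetically at 1 s intervals. Fifteen concentrations, three independent runs.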

Test [14] in a line: cAMP Responsive Elements (CRE) small molecule agonists, cell-based qHTS assay (AID 1963590). The following applies: CRE-bla HEK293T, beta-lactamase FRET ratio, 3 h; series mostly up to 92.4 µM. The method in brief: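 CRE-bla HEK 293T cells in DMEM with 10% dialyzed FBS, NEAA, pyruvate and 25 mM HEPES were plated 18 h at 37 C/5% CO2, then exposed to compounds in DMSO for 3 h before LiveBLAzer B/G FRET substrate addition.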

Test [15] addresses Beta-2 adrenergic receptor (Homo sapiens) (UniProt P07550). Nature of the test: Adrenergic beta2 receptor (ADRB2) small molecule antagonists, cell-based qHTS assay (AID 1963592). Further: nearly all actives have a fitted effect of over 50% in size. Conditions: CHO-ADRB2 cells, isoproterenol-stimulated cAMP HTRF ratio, 0.5 h; series mostly up to 92.4 µM. The method in brief: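 Cells (CHO, stable ADRB2 overexpression) incubated 18-20hr at 37C; compounds added from DMSO; agonist mix (1nM isoproterenol, 100uM IBMX, 25uM Ro-20-1724) added; 0.5hr RT; d2-cAMP and anti-cAMP-cryptate added; 1hr RT; 665/615 nm read.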

Test [16] has the same target. The experiment in a line: Adrenergic beta2 receptor (ADRB2) small molecule agonists, cell-based qHTS assay (AID 1963593).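 Further: CHO cells stably overexpressing human ADRB2.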 Conditions: CHO-ADRB2 cells, cAMP HTRF, 30 min; series mostly up to 92.4 µM. The method in brief: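 CHO cells stably over-expressing ADRB2 were plated overnight at 37C, then dosed with compounds plus a stimulation mix containing 100uM IBMX and 25uM Ro-20-1724 for 0.5hr at room temperature. cAMP was measured by HTRF competition, 1hr.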

The target in test [17] is D(2) dopamine receptor (Homo sapiens) (UniProt P14416). The experiment in a line: Dopamine D2 receptor (DRD2) small molecule agonists, cell-based qHTS assay (AID 1963594). Further: nearly all actives have a fitted effect of over 35% in size. Conditions: HEK293-DRD2 cAMP HTRF, agonist mode, 30 min; series mostly up to 92.4 µM. The method in brief: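 HEK293 cells stably expressing human DRD2, pre-treated with PDE inhibitor Ro20-1724 (0.1 mM final) and compound 10 min at room temperature, then stimulated with NKH477 (200nM […]) for 30 min. cAMP read by HTRF (665/620 nm).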
D(2) dopamine receptor (Homo sapiens), sequence (P14416 whole entry, looked up): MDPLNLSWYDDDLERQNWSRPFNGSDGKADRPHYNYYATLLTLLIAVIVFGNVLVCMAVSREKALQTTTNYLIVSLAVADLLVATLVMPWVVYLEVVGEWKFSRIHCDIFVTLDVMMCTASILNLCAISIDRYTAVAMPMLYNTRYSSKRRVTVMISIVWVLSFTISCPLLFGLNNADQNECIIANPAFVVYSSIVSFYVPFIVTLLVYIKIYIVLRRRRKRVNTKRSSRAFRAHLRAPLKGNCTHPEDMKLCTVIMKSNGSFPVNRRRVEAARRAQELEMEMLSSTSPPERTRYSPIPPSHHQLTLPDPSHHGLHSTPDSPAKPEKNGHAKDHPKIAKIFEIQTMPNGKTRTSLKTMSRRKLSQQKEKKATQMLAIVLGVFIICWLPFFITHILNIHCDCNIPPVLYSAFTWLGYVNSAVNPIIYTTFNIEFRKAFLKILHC

Test [18] has the same target. Nature of the test: Dopamine D2 receptor (DRD2) small molecule antagonists, cell-based qHTS assay (AID 1963595; active means well fitted inhibition curve with a large enough effect in the signal ratio in the repeat runs, with a control signal flat; the % refers to the signal ratio). The following applies: HEK293-DRD2 cAMP HTRF antagonist mode; series mostly up to 92.4 µM. The method in brief:
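Human DRD2 antagonist qHTS measuring cAMP by HTRF. The cells are exposed to compound for 10 min, then to NKH477 (200 nM) and quinpirole (12 nM) for 30 min at RT, with Ro20-1724 (0.1 mM) present throughout.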

The nature of test [19]: p53 small molecule agonists, cell-based qHTS assay with human liver microsomes: qHTS cell viability counter screen (AID 1963579). Further: nearly all actives have a fitted effect of over 45% in size. Further: potency means the concentration at half of the fitted maximal effect. Conditions: p53RE-bla HCT-116 viability, ATP luminescence, 16 h, HLM; series mostly up to 66 µM. The method in brief:
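p53RE-bla cells, 4,000/well, dosed 5 hours after plating, with human liver microsomes (0.5 mg/mL final) plus NADPH (0.5 mg/mL final), 16 hours at 37 C. Viability read as CellTiter-Glo luminescence after 30 min at room temperature.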

Test [20] in a line: cAMP Responsive Elements (CRE) small molecule antagonists, cell-based qHTS assay (AID 1963591; active means well fitted inhibition curve with a large enough effect in the signal ratio in the repeat runs, not every such curve was filed as active; the % refers to the signal ratio). The following applies: CRE-bla HEK293T, beta-lactamase FRET ratio; series mostly up to 92.4 µM. The method in brief:
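CRE-bla HEK293T cells were plated 18 h at 37 °C/5% CO2, pinned with compound in DMSO, then stimulated with NKH477 at 0.25 uM final for 3 h. LiveBLAzer B/G FRET substrate was added and plates incubated 2 h at room temperature.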

KiSS-1 receptor (Homo sapiens), sequence (Q969F8 whole entry, looked up): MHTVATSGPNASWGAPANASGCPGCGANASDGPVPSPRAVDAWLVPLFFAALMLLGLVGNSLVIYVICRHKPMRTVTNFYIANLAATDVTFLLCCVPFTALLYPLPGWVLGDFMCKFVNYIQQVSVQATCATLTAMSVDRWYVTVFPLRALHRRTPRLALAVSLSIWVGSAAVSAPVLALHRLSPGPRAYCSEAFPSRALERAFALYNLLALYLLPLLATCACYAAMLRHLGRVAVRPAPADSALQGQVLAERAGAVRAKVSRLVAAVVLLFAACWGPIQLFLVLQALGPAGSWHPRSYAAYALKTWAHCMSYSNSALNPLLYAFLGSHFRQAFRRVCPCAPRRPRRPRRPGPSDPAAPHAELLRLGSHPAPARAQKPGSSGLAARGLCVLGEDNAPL
Beta-2 adrenergic receptor (Homo sapiens), sequence (P07550 whole entry, looked up): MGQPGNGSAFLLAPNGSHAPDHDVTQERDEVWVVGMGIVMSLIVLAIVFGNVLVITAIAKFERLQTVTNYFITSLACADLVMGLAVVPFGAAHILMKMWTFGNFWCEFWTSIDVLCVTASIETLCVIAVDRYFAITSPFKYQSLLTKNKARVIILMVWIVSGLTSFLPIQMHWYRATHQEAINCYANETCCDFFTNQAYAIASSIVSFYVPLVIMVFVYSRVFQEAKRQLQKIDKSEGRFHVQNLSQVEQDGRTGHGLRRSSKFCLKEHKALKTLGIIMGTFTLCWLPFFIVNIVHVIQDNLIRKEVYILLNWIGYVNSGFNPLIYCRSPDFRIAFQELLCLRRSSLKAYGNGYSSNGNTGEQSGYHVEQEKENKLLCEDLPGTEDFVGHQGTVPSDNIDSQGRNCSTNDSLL
Muscarinic acetylcholine receptor M1 (Homo sapiens), sequence (P11229 whole entry, looked up): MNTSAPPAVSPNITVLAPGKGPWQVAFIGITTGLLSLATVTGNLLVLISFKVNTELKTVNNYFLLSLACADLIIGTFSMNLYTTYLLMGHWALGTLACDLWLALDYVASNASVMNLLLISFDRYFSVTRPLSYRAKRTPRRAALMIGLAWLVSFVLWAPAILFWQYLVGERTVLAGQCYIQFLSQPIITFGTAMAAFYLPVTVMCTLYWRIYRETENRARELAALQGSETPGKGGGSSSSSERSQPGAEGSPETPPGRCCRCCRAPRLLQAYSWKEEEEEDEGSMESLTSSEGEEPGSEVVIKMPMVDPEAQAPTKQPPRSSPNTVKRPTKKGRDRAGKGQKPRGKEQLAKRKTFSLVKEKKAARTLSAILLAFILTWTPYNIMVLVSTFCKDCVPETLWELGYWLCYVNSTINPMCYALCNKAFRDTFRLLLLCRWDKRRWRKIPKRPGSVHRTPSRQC

Consider `Nc1ccncc1N`, for which the Potency result in test [1], in [2], in test [3], in test [4], in test [5] and in test [6] was “inactive” throughout. Further, the Potency result in test [7], in test [8], in test [9], in test [10], in test [11] and in test [12] was “inactive” each time. Moreover, the Potency entry in test [13], in [14], in [15], in test [16], in [17] and in test [18] was “inactive” in each case.

`O=c1c(-c2ccc(O)cc2)coc2cc(O)ccc12`: the Potency result in test [1], in test [2], in [3], in [4], in test [5] and in test [6] was “inactive” each time. Also, the Potency entry in test [19], in [8], in test [11], in test [12], in [13] and in test [20] was “inactive” in each case. Further, the Potency result in [15], in [17] and in [18] was “inactive” each time. In addition, the figures for the Potency in test [7] and in [10] were 10.1 µM (active) and 33.4 µM (active), respectively.

Turning to `CC(C)CCCCCOC(=O)CCS`, the Potency result in [1], in test [2], in [3], in [4], in test [5] and in test [6] was “inactive” in each case. Also, the Potency result in [7], in test [8], in [9], in [10], in test [11] and in test [12] was “inactive” throughout. Moreover, the Potency entry in test [13], in test [14], in test [20], in [15], in test [17] and in test [18] was “inactive” throughout.

On to `COc1cc(C(=O)N2CCCCCCC2)cc(OC)c1OC`, for which the Potency entry in test [1], in test [2], in test [3], in test [4], in test [6] and in [19] was “inactive” throughout. In addition, the Potency entry in test [7], in [8], in test [9], in test [10], in [11] and in test [12] was “inactive” throughout. For the same molecule, the Potency entry in [13], in test [14], in test [20], in [15], in test [16] and in test [17] was “inactive” in each case. In addition, the Potency entry in test [18] is “inactive”.

In the case of `CSc1ccc2c(c1)N(CCC1CCCCN1C)c1ccccc1S2` (stereo not drawn), the Potency result in [1], in test [2], in [3], in test [4], in [5] and in [6] was “inactive” in each case. Moreover, the Potency entry in [8], in test [15], in test [16] and in [17] was “inactive” in each case. In addition, the Potency was 45.6 µM (active) and inactive in [19]; 40.6 µM (active) and inactive in test [7].

Take `CCN(CC)CCNC(=O)c1ccc(NC(C)=O)cc1`: the Potency entry in test [1], in [2], in [3], in [4], in test [5] and in test [6] was “inactive” in each case. Also, the Potency entry in test [19], in test [7], in [9], in [10], in test [11] and in test [12] was “inactive” in each case. For the same molecule, the Potency entry in test [13], in [14], in test [20], in test [15] and in [16] was “inactive” in each case.

As for `Cn1cnc2c1c(=O)[nH]c(=O)n2C`, the Potency entry in test [1], in [2], in test [3], in [4], in test [19] and in test [7] was “inactive” in each case. Moreover, the Potency entry in [8], in test [10], in [11], in [12], in test [13] and in test [14] was “inactive” each time. The Potency result in test [20], in test [15], in test [16], in test [17] and in test [18] was “inactive” throughout.
